Cruzain Triton = blocks cruzain activity in presence of Triton detergent | 200,000 compounds, 0.43% hits | purified cruzain, Z-FR-AMC fluorescence, 0.01% Triton | Potency, µM, most hits filed as inhibitors | P25779; further: nearly all actives have a fitted effect of over 40% in size
Target sequence (P25779 123-467 limits assumed): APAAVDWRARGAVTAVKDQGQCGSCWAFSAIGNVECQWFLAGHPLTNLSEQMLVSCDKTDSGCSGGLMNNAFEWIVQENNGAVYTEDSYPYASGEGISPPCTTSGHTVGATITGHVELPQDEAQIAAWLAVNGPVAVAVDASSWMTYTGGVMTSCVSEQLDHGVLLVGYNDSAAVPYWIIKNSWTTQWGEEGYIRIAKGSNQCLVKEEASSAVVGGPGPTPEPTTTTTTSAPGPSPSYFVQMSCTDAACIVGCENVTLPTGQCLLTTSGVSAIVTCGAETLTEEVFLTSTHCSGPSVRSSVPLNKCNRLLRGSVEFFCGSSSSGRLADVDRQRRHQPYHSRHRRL
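Compounds were screened in titration against cruzain (1.5 nM) with 0.01% Triton X-100 to counter colloidal aggregation. Activity was the AMC fluorescence increase over 60 s after adding 2 uM Z-FR-AMC at pH 5.5.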
Cruzain noTriton = cruzain (T. cruzi) inhibition without detergent; Potency, µM, actives largely listed as inhibitors; P25779; 200,000 compounds, 2.3% hits; purified cruzain, Z-FR-AMC fluorescence, no detergent; further: nearly all actives have a fitted effect of over 40% in size
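Purified cruzain at 1.5 nM, pre-incubated 15 min with compound at room temperature in 100 mM sodium acetate pH 5.5, 5 mM DTT, 0.00005% Triton X-100. Reaction started with 2 uM Z-FR-AMC; AMC fluorescence increase over 60 s gives rate.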
Hits are given with their value. This is a sample that favours compounds with a hit; in the whole collection about 2.5% have one here. The call rests on the fitted dose curve; in most records, active means well fitted curve in the direction sought with a large enough effect; inconclusive means small, poorly fitted or top-dose-only effect, or another doubt; inactive means no such curve, though single readings can be large; an effect the other way counts as inactive or inconclusive.

`COc1ccc(-c2c(C)nn3c(N4CCN(c5ccccc5F)CC4)cc(C)nc23)cc1OC` gave Cruzain Triton inactive and Cruzain noTriton inactive.
`Cc1ccc(C2=NNC(c3ccc(Cl)cc3)=Nc3ccccc32)o1` gave Cruzain Triton inactive and Cruzain noTriton 13µM.
CCCCC(=O)OCC(=O)Nc1ccc(OC(F)F)cc1 was read as Cruzain Triton inactive and Cruzain noTriton inactive.
O=[N+]([O-])c1ccc(/C=N\N2CCN(c3ccc(Cl)cc3)CC2)cc1 was read as Cruzain Triton inactive and Cruzain noTriton 15.8µM.
`CCOc1ccc(C2c3[nH]c4ccccc4c3CCN2C(=O)CSCc2ccc(F)cc2)cc1` (stereo not given) gave Cruzain Triton inactive and Cruzain noTriton 10µM.
For OCCCNC(=S)Nc1ccc2nc(-c3ccccn3)c(-c3ccccn3)nc2c1 the results were Cruzain Triton inactive and Cruzain noTriton inactive.
For COc1ccc(CNC(=O)C(C)N2Cc3ccccc3C2=O)cc1 (stereo not given) the results were Cruzain Triton inactive and Cruzain noTriton inactive.
Screening OC[C@@H]1[C@@H](c2ccccc2)C(c2ccc(F)cc2)=NN1c1ccccc1 returned Cruzain Triton inactive and Cruzain noTriton inconclusive.
For COCCCn1c(=N)c(C(=O)NCc2ccco2)cc2c(=O)n3cccc(C)c3nc21 the results were Cruzain Triton inactive and Cruzain noTriton inactive.
For O=C(NCCCc1nc2ccccc2n1Cc1ccccc1Cl)C1CCCCC1 the results were Cruzain Triton inactive and Cruzain noTriton inactive.
`O=CNc1ncn[nH]1` gave Cruzain Triton inactive and Cruzain noTriton inactive.
Screening Cc1ccc(N2C(=O)c3cccc4c(Oc5ccccc5[N+](=O)[O-])ccc(c34)C2=O)c(C)c1 returned Cruzain Triton inactive and Cruzain noTriton 25µM.
Screening CC(/C=N/N1CCN(c2ccc(C)cc2)CC1)=C\c1ccccc1 returned Cruzain Triton inactive and Cruzain noTriton inactive.
Oc1ccc2c(c1-c1c(O)c(Br)cc3c1CCCC3)CCCC2 was read as Cruzain Triton inactive and Cruzain noTriton inactive.
Screening COc1ccc(CCNC(=O)C(=O)NCC(c2ccco2)S(=O)(=O)c2cccs2)cc1 (stereo not given) returned Cruzain Triton inactive and Cruzain noTriton inactive.
Screening COC(=O)c1sc2cccc(F)c2c1S(=O)(=O)NCc1ccc(F)cc1 returned Cruzain Triton inactive and Cruzain noTriton inactive.
Screening CC(C)(C)C1CCc2c(sc(NC(=O)c3ccc(Cl)cc3)c2C(=O)NCc2ccco2)C1 (stereo not given) returned Cruzain Triton inactive and Cruzain noTriton inactive.
For O=C1CC(c2nc(-c3ccc(Cl)cc3)no2)CN1c1ccc2c(c1)OCCO2 (stereo not given) the results were Cruzain Triton inactive and Cruzain noTriton inactive.
O=C1OCCN1C(=O)[C@H]1[C@H](c2ccc([N+](=O)[O-])cc2)C(c2ccccc2)=NN1c1ccc(Br)cc1 was read as Cruzain Triton inactive and Cruzain noTriton 14µM.
For O=C(NCCCc1nc2ccccc2n1Cc1c(F)cccc1Cl)C1CCCCC1 the results were Cruzain Triton inactive and Cruzain noTriton inactive.
Screening Cc1ccc(CNC(=O)/C=C/c2c(Cl)cccc2Cl)cc1 returned Cruzain Triton inactive and Cruzain noTriton 25µM.
COc1ccc(N2CCC(CNS(=O)(=O)c3cccc(C(F)(F)F)c3)C2)cc1 (stereo not given) was read as Cruzain Triton inactive and Cruzain noTriton 25.1µM.
Cc1sc(NC(=O)c2cc3ccccc3oc2=O)c(C(=O)OC(C)C)c1-c1ccccc1 was read as Cruzain Triton inactive and Cruzain noTriton 3.16µM.
Screening CN(C)c1ccc(C(=O)c2ccc(N(C)C)cc2)cc1 returned Cruzain Triton inactive and Cruzain noTriton inactive.
Screening CCCN(CCC)C(=O)CN1C(=O)CSc2ccc(S(=O)(=O)N3CCC(C)CC3)cc21 returned Cruzain Triton inactive and Cruzain noTriton inactive.
CCCOC(=O)c1c(NC(=O)C2c3ccccc3Oc3ccccc32)sc2c1CCCC2 was read as Cruzain Triton inactive and Cruzain noTriton 25.1µM.
`CCOc1ccc(-c2nnc(SCC(=O)NCc3ccc(C)cc3)nc2-c2ccc(OCC)cc2)cc1` gave Cruzain Triton inactive and Cruzain noTriton inactive.
Cc1c(C(=O)Nc2ccc(Br)cc2F)sc2ncnc(N(C)C3CCCCC3)c12 was read as Cruzain Triton inactive and Cruzain noTriton inactive.
CCCCSc1nnc2n(-c3cccc(C)c3)c(=O)c3c4c(sc3n12)CCCC4 was read as Cruzain Triton inactive and Cruzain noTriton inactive.
CCOC(=O)c1c(-c2ccc(C)cc2)csc1NC(=O)c1cc2ccccc2oc1=O was read as Cruzain Triton inactive and Cruzain noTriton inactive.
Screening Cc1cc(=O)oc2cc(OCC(=O)NCCc3nc4ccccc4[nH]3)ccc12 returned Cruzain Triton 13µM and Cruzain noTriton 2.5µM.
CC1=Nc2cccc3cccc(c23)N1 was read as Cruzain Triton inactive and Cruzain noTriton inactive.
Screening Cc1ccc(N(CC(=O)NCCSc2ccccc2)S(=O)(=O)c2ccc(F)cc2)cc1 returned Cruzain Triton inactive and Cruzain noTriton inactive.
For O=C1C(Cl)=C(N2CCOCC2)C(=O)N1c1cccc(Cl)c1 the results were Cruzain Triton 12.6µM and Cruzain noTriton 12.6µM.
For O=C(Nc1cccc(-c2nc3ccccc3[nH]2)c1)c1cccc(NC(=O)c2ccco2)c1 the results were Cruzain Triton 10µM and Cruzain noTriton 5µM.
Screening Oc1cc(O)c2c(c1)O[C@H](c1ccc(O)c(O)c1)[C@@H](O)C2 returned Cruzain Triton inactive and Cruzain noTriton inactive.
For CC1=CC(C)(C)NC(=S)N1c1ccc(C)cc1 the results were Cruzain Triton inactive and Cruzain noTriton inactive.
Screening N#C/C(=C\c1ccc(-c2ccccc2[N+](=O)[O-])o1)C(=O)Nc1nc(-c2cccs2)cs1 returned Cruzain Triton inactive and Cruzain noTriton 6.31µM.
CC1=NN(c2nc(-c3ccc(C)cc3)cs2)C(=O)C1N=Nc1cccc(C)c1 (stereo not given) was read as Cruzain Triton inactive and Cruzain noTriton 12.6µM.
`C#CCn1c(=NC(=O)c2ccc(S(=O)(=O)N3CCc4ccccc4C3)cc2)sc2cc(S(N)(=O)=O)ccc21` gave Cruzain Triton inactive and Cruzain noTriton 10µM.
Screening CCCCc1ccc(Nc2cc(C)nc(-n3nc(C)cc3C)n2)cc1 returned Cruzain Triton inactive and Cruzain noTriton inconclusive.
`O=c1c(-c2ccc(F)cc2)nc2cnc(N3CCOCC3)nc2n1C[C@H]1CCCO1` gave Cruzain Triton inactive and Cruzain noTriton inactive.
`O=C(OCc1nc2scc(-c3ccccc3)c2c(=O)[nH]1)c1cccc([N+](=O)[O-])c1` gave Cruzain Triton inactive and Cruzain noTriton 25µM.
Cc1cn2c(=O)c(S(=O)(=O)NC(C)c3ccccc3)c(C)nc2s1 (stereo not given) was read as Cruzain Triton inactive and Cruzain noTriton inactive.
`CCOc1ccccc1CNC(=O)CCCn1c(=O)c2cccn2c2cccnc21` gave Cruzain Triton inactive and Cruzain noTriton inactive.
For Cc1ccc(NC(=O)CN2C(=O)CC(c3ccco3)Sc3ccccc32)cc1Cl (stereo not given) the results were Cruzain Triton inactive and Cruzain noTriton inactive.
For CCn1nc(-c2ccccc2)c(-c2ccccc2)c(C(=O)Nc2ccc(NC(C)=O)cc2)c1=O the results were Cruzain Triton inactive and Cruzain noTriton inconclusive.
O=C(Nc1cccc(F)c1)c1ccc2oc(=O)n(Cc3ccccc3)c2c1 was read as Cruzain Triton inactive and Cruzain noTriton inactive.
N#CC(C#N)=NNc1ccc2cn[nH]c2c1 was read as Cruzain Triton inactive and Cruzain noTriton inconclusive.

Screening data deposited in PubChem BioAssay by National Center for Advancing Translational Sciences (NCATS).
